# Screening data from PubChem BioAssay.
# A selection: hits, their analogues and other compounds. The true share with any hit is near 5.5%.
# ELG1 DNA repair – qHTS screen for small molecules that inhibit ELG1-dependent DNA repair in human embryonic kidney (HEK293T) cells expressing luciferase-tagged ELG1; HEK293T ELG1-luciferase reporter, luminescence, 16 h; DNA damage induced by 5-fluorouridine; Potency, µM (doses to about 46.1 µM), for inactives: at the top dose activity change, negative = inhibition, most hits filed as inhibitors; 2.3% of 330,000 active; AID 504467, 2011; also: potency is read from the fitted curve at half-maximal effect; nearly all actives have a fitted effect of over 55% in size
#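 DMSO vehicle served as the neutral condition. Each well held 2,000 cells given 5-fluorouridine plus compound; after 16 hr at 37 °C/5% CO2, ONE-Glo was added and luciferase measured 30 min later.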
# Giardia killer – Small Molecules that selectively kill Giardia lamblia: qHTS. Giardia lamblia trophozoite viability. activity change, % at 7.66 µM, hits read low. 0.15% of 340,000 active. AID 540267, 2011; in the data active = activity change below about -80%; inconclusive = between about -30% and that limit;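 also: parasites exposed to compound for two days anaerobically before the ATP read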
#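 Luminescent ATP signal served as the viability read-out, measured 15-30 min after adding ATP detection reagent to trophozoites that had been incubated with compounds for 48 hrs at 37 deg C anaerobically at 100 cells/well.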
# FBPA coupling cs – qHTS Assay for Inhibitors of Fructose-1,6-bisphosphate Aldolase from Giardia Lamblia: Coupling assay counterscreen. coupling enzyme system counterscreen, AmpLite Red fluorescence. activity change, negative = inhibition, % at 58.2 µM, hits read low. 0.67% of 290,000 active; in the data active = activity change below about -30%
#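 Counterscreen lacking aldolase: glyceraldehyde-3-phosphate coupling-enzyme reagent preincubated 10 min at RT with compound (at 57.5 uM final), then substrate/coupling system with AmpLite Red added; fluorescence read at 525/598 nm after 20 min RT.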
# Sfp inh – qHTS Assay for Inhibitors of Bacillus subtilis Sfp phosphopantetheinyl transferase (PPTase) | 4'-phosphopantetheinyl transferase ffp (Bacillus subtilis), Q9F4F7 | Biochemical Sfp PPTase activity, qHTS | Potency, µM, without a hit: largest response in the series, negative = inhibition, usual class: inhibitors | 3.5% of 310,000 active;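 also: the enzyme is Sfp with the accession as filed and its product quenches rhodamine fluorescence; potency is read from the fitted curve at half-maximal effect; 0% = enzyme reaction without inhibitor and -100% = no enzyme wells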
#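 Fluorescence-quenching assay with 15 nM Sfp, 5 uM rhodamine-CoA and 12.5 uM BHQ-2-labelled ybbR peptide in pH 7.6 Hepes/MgCl2 buffer. Enzyme was pre-incubated with compound for 15 min at room temperature. Rate was taken from the 30-min fluorescence change (525/598 nm).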
# * hit, by the source's call; ? = inconclusive; · = not tested or not shown; ! = repeats disagree. Unless noted, calls follow the shape of the dose curve; as a rule, active = well fitted curve in the direction sought with a large enough effect; inconclusive = small, poorly fitted or top-dose-only effect, or another doubt; inactive = no such curve, though single readings can be large; an effect the other way counts as inactive or inconclusive. Unless noted, % is scaled to controls: 0 for no effect and ±100 for the full control effect.
SMILES,ELG1 DNA repair,Giardia killer,FBPA coupling cs,Sfp inh
CCN1C(=O)NC(=O)/C(=C/c2cc(C)n(-c3sc(C)c(C)c3C#N)c2C)C1=O,?,26,-37*,16µM*
NC(Cc1ccc(Oc2cc(I)c(O)c(I)c2)c(I)c1)C(=O)O (stereo unspecified),·,·,·,-13%
Cc1ccc(-c2cc(C(F)F)n3ncc(C(=O)N4CCC5(CC4)OCCO5)c3n2)cc1,18µM*,10,-1,-12%
Cc1cccc(OCC(=O)N2CCN(Cc3ccc([N+](=O)[O-])cc3)CC2)c1,6%,14,-3,12%
CCOC(=O)c1c(-n2c(C)cc(/C=C3/C(=O)NC(=O)N(CC)C3=O)c2C)sc2c1CCCC2,·,3,·,·
CC[C@H]1C(=O)OC[C@H]1Cc1cncn1C,·,·,0,10%
O=C1NC(=S)N(Cc2ccco2)C(=O)/C1=C\c1cccs1,8%,·,-3,20µM*
N#CC(C#N)=Cc1ccc(O)cc1,·,·,5,22µM*!
O=C1CN=C(c2ccccc2)c2cc(Cl)ccc2N1CC1CC1,·,·,·,16%
CC[C@@]1(O)C(=O)OCc2c1cc1n(c2=O)Cc2cc3c(O)cccc3nc2-1,·,·,-2,?
CCOC(=O)c1c(-n2c(C)cc(C=C3C(=O)NC(=S)NC3=O)c2C)sc2c1CCCC2,?,1,-4,18µM*
O=C(Nc1cccc(F)c1)N1CC2(CCNCC2)C1,·,·,-1,?
CN1CCN(c2ccc([N+](=O)[O-])c(NCc3ccco3)c2)CC1,29%,-29,-1,7%
CCCN1CCc2cc(O)cc3c2C1Cc1ccc(O)c(O)c1-3 (stereo unspecified),·,·,·,35µM*
N#CC(C#N)=Cc1cc(O)c(O)c(O)c1,·,·,·,50µM*
CN1CCN(c2ccc([N+](=O)[O-])c(NCC3CCCO3)c2)CC1 (stereo unspecified),6%,10,-31*,5%
CC(c1nccs1)N(C)C(=O)c1cn(Cc2cccc3ccccc23)nn1 (stereo unspecified),?,-5,1,5%
O=C(O)c1cc(O)c(O)c(O)c1,·,·,-21,8.9µM*!
O=C(NC1CCCCC1)Oc1cc2oc(=O)sc2cc1Cl,-12%,1,1,3.5µM*
N#CC(C#N)=Cc1cccnc1,11%,-10,3,-25%
O=C1NO[C@H]2[C@@H]1CN[C@@H]2C(=O)O,·,·,-1,-2%
Cc1ccc(N2C(=O)NC(=O)/C(=C\c3cc(C)n(-c4sc5c(c4C#N)CCCC5)c3C)C2=O)cc1,17%,4,1,40µM*
CN(C)c1ccc(/C=C2/C(=O)NC(=O)N(Cc3ccco3)C2=O)cc1,13%,26,5,-19%
c1cc2cc(c1)C[n+]1ccc(c3ccccc31)NCc1ccc(cc1)CNc1cc[n+](c3ccccc13)C2,·,·,1,2%
COc1ccc(C(=O)O)cc1OC,·,13,0,5%
SMILES,ELG1 DNA repair,Giardia killer,FBPA coupling cs,Sfp inh
Cn1c(O)c(/C=C2\C=c3ccccc3=NC2=O)c(=O)n(C)c1=O,3%,-4,-2,45µM*
Nc1cc2nc3ccccc3nc2cc1N,?,-4,-34*,?
N[C@@H](CCl)C(=O)O,·,8,·,·
CCCc1cc2c(n1Cc1ccco1)C(C)C1CN(C(=O)c3ccccc3)C(C)(C(=O)OC)C21 (stereo unspecified),·,·,-10,32µM*
Cc1ccc(OCC(=O)N2CCN(Cc3ccc([N+](=O)[O-])cc3)CC2)cc1,21µM*,-1,1,89µM*
c1cncc([C@@H]2CCCCN2)c1,·,·,0,23%
COc1ccc2c(c1O)-c1cc(O)cc3c1[C@@H](C2)N(C)CC3,·,·,·,-3%
CC1CC(OP(O)(=S)c2ccc(N(C)C)cc2NC(=O)c2cccs2)CC(C)(C)C1 (stereo unspecified),-14%,6,2,10µM*
CCN(CC)c1ccc(/C=C2/C(=O)NC(=O)N(Cc3ccco3)C2=O)cc1,?,-20,-1,50µM*
N[C@@H](Cn1oc(=O)[nH]c1=O)C(=O)O,·,7,-3,45µM*
O=C(/C=C/c1ccc(Cl)cc1)N[C@@]12CCC(=O)[C@@H]3Oc4c(O)ccc5c4[C@@]31CCN(CC1CC1)C2C5,·,·,·,16%
N#Cc1cccc(NC(=O)N2CC[C@@]3(CCCN(C(=O)Oc4ccccc4)C3)C2)c1,·,·,0,1%
CC(=O)Nc1ccc(S(=O)(=O)N2CCSC2c2ccc(C)cc2)cc1 (stereo unspecified),16µM*,-7,6,-1%
CCCc1cc2c(n1Cc1ccc(C)cc1)C(C)C1CN(C(=O)c3ccccc3)C(C)(C(=O)OC)C21 (stereo unspecified),·,·,-6,12%
C=CCN1CCc2cccc3c2[C@H]1Cc1ccc(O)c(O)c1-3,-4%,-1,-18,45µM*
CCCC(C)(COC(N)=O)COC(=O)NC1CC1 (stereo unspecified),·,·,·,21%
C[C@]12CCC3C(CCC4=C(Cl)C(=O)CC[C@@]43C)C1CCC2O (stereo partly specified),·,·,·,6%
Cn1c(O)c(/C=N/c2ncccn2)c(=O)n(C)c1=O,-13%,12,1,3%
CNc1ccc2oc(C[C@@H]3OC4(CC[C@@H]3C)O[C@H](C(C)C(=O)c3ccc[nH]3)[C@H](C)C[C@H]4C)nc2c1C(=O)O (stereo partly specified),·,·,-7,17%
COCCCOc1ccnc(CS(=O)c2nc3ccccc3[nH]2)c1C (stereo unspecified),?,1,-1,50µM*
OC[C@@H](O)[C@H]1O[C@@H]2OC(C(Cl)(Cl)Cl)O[C@H]2[C@H]1O (stereo partly specified),·,·,·,15%
C=CCN1C(=O)/C(=C/c2cccs2)C(=O)NC1=S,?,9,0,20µM*
C[C@@]12C(=O)OC(=O)[C@@]1(C)[C@@H]1CC[C@@H]2O1,·,·,-5,?
CCCNC(=O)c1c(N)n(CC2CCCO2)c2nc3ccccc3nc12 (stereo unspecified),?,14,-51*,?
Cc1cc(/C=C2\C(=O)NC(=O)N(c3ccc(Cl)cc3)C2=O)c(C)n1-c1cccc(C(=O)O)c1,2%,6,2,-9%
Cn1c(=O)c2[nH]cnc2n(C)c1=O,2%,-14,2,56µM*!
CC(C)OCCCNC(=O)c1c(N)n(CC2CCCO2)c2nc3ccccc3nc12 (stereo unspecified),9.2µM*,8,-47*,-11%
Cc1cccc(N2CCN(C(=O)CCNS(=O)(=O)c3ccc4c(c3)oc(=O)n4C)CC2)c1C,?,18,1,24%
Clc1ccc(CO[C@@H](Cn2ccnc2)c2ccc(Cl)cc2Cl)cc1,·,·,4,10%
CC[C@@]1(O)C(=O)OCc2c1cc1n(c2=O)Cc2cc3c(NC(=O)CN)cccc3nc2-1,?,-14,-13,56µM*
